# Test results taken from PubChem BioAssay (NCI).
# Compounds without any hit were thinned out: in the full panel of roughly 83,000, 20% have a hit.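 96-well plates, one dose, 48 hours. Percent growth reported; active if below 10.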 A number with no mark means an inactive call. Active and inactive are the calls of the source.
# System: MDA-MB-468 breast
# Test: NCI-60 one-dose screen, 48 h (100 = growth as untreated, 0 = no growth, -100 = all killed)
# Conditions: 10 µM unless noted
row,SMILES,growth
1,COC(=O)CC1=C(C)/C(=C/c2[nH]c(-c3ccc[nH]3)cc2OC)N=C1C,19%
2,CCOc1ccc(Cc2nccc3cc(OCC)c(OCC)cc23)cc1OCC,61.4%
3,O=S(=O)(NCl)c1ccccc1,108%
4,CC(=O)N=c1ccc2nc3c(cc(N)c4ccccc43)oc-2c1,-44.5% (active)
5,CSc1nc2c(c(=O)n1C)CN(Cc1ccccc1)C(=O)CN2,71.3%
6,COc1cc(NCCCCCN=C(N)NC(N)=NC(C)C)c2ncccc2c1,-63.5% (active)
7,O=C(Nc1ccccc1)c1sc(-c2ccccc2)cc1O,107%
8,O=c1[nH]ccc2c(S(=O)(=O)N3CCCNCC3)cccc12,15.9%
9,Cc1ccc(S(=O)(=O)NCCCNc2nccc(-c3c(-c4cccc(F)c4)nc4occn34)n2)cc1,55.6%
10,CCC([N+](=O)[O-])S(=O)(=O)c1ccc(C)cc1 (stereo unspecified),91.3%
11,CNC(=O)c1cc(Oc2ccc(NC(=O)Nc3ccc(Cl)c(SC)c3)c(F)c2)ccn1,13.6%
12,CCOC(=O)c1c(C(F)(F)F)n([O-])c2ccc(Cl)cc2[n+]1=O,-55.3% (active)
13,COc1cc(NC(C)CCCN)c2ncccc2c1Sc1ccc(Cl)cc1 (stereo unspecified),-2.79% (active)
14,CC(=O)Nc1ccc2c(c1)C(=O)c1cccc(C(=O)O)c1-2,90.9%
15,O=S(=O)(NCCCNc1nccc(-c2c(-c3ccc(F)cc3)nc3sccn23)n1)c1ccc(F)cc1,50.5%
16,O=C(N/N=C/c1ccccc1O)c1ccccc1O,17%
